This is a sample that favours compounds with a hit; in the whole collection about 4.1% have one here.
DAX1 inh-1 = DAX1 (NR0B1) inhibition, primary screen | HEK293T StAR-luciferase reporter, SF-1/DAX-1 repression relief | actives 1.1% (n = 370,000) | inhibition, % at 6.8 µM;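 active = inhibition above the mean over all tested compounds plus 3 SD, cut at about 3.6% in these data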;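 also: 0% = DAX-1 cells with DMSO and 100% = cells lacking DAX-1 with DMSO; higher inhibition means more luminescence from relief of DAX-1 repression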
hgDAF12 agonist = hgDAF-12 agonism, primary luciferase screen; HEK293 GAL4-hgDAF12 UAS-luciferase reporter, agonist luminescence; normalized to butyrate control; activation, % at 6.8 µM; actives 1.8% (n = 370,000);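 active = activation above a cutoff set at the mean of all screened compounds plus 3 SD, cut at about 10% in these data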;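 also: 0% = DMSO wells and 100% = sodium butyrate wells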
DAX1 inh-2 = inhibits human nuclear receptor DAX1; P51843; HEK293 Gal4-DAX1 luciferase reporter, luminescence; inhibition, % at 6.75 µM; actives 0.99% (n = 340,000); AID 504766;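 active = inhibition above the mean over all tested compounds plus 3 SD, cut at about 4.2% in these data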;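 also: 0% = DAX1-transfected cells with DMSO and 100% = empty-vector control cells with DMSO; inhibition shows as a rise in luminescence from relieved DAX1 repression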
Target sequence (P51843 207-470 limits assumed): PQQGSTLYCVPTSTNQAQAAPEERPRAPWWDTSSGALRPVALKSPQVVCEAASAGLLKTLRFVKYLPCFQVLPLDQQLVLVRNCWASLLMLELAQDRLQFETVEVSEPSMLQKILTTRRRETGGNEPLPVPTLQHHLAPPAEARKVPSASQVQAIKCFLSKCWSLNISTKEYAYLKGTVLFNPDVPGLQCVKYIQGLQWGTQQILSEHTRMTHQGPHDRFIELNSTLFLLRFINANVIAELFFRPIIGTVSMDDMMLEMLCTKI
ssDAF-12 act = activators of S. stercoralis DAF-12 nuclear receptor; HEK293 ssDAF-12/GRIP1 lit1-tk-luc reporter, luminescence; % of 3 µM dafachronic acid response; activation, % at 6.8 µM; actives 1% (n = 370,000);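 active = activation above the mean over all tested compounds plus 3 SD, cut at about 0.9% in these data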;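 also: 0% = DMSO-only wells and 100% = 3 µM delta7-dafachronic acid wells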
hcDAF12 agonist = activates DAF-12 receptor from parasite H. contortus | actives 1.4% (n = 370,000) | HEK293 hcDAF-12 lit1-tk-luc reporter, luminescence; 0% DMSO, 100% Δ7-dafachronic acid | activation, % at 6.8 µM;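 active = activation above the mean of all tested compounds plus 3 SD, cut at about 5.5% in these data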;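 also: 100% = response to 3 µM Δ7-dafachronic acid high control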
hgDAF12 conf = hgDAF-12 agonism, confirmation assay. HEK293 GAL4-hgDAF12 luciferase reporter, agonist mode; percent of butyrate response. activation, % at 6.8 µM. actives 80% (n = 3,300). shares compounds with hgDAF12 agonist;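 active = mean activation over triplicate wells above the hit cutoff derived from the earlier primary screen, cut at about 11% in these data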;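 also: 0% = DMSO low control and 100% = 2 mM sodium butyrate high control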
LXRb DAF12 ctr = counter-screen for DAF-12 agonists: agonists of human LXR-beta; shares compounds with hgDAF12 agonist; HEK293 Gal4-LXR luciferase reporter, 24 h; activation, % at 6.8 µM; 3,300 tested, under 10 active; AID 743051;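 active = mean activation of the triplicate above a set limit carried over from the primary screen, none filed active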
* marks the source's active call; other numbers are inactive results.

What do the screens show for `Cc1cc(C(=O)COC(=O)c2cc(Cl)ccc2N)c(C)n1Cc1ccco1`?
DAX1 inh-1: 3.7*; hgDAF12 agonist: 14*; DAX1 inh-2: 1; ssDAF-12 act: 0; hcDAF12 agonist: 4; hgDAF12 conf: 13*; LXRb DAF12 ctr: 1

How did CCCSc1nn2c(=O)c3ccccc3nc2s1 do in these assays?
DAX1 inh-1: 3; hgDAF12 agonist: 15*; DAX1 inh-2: 0; ssDAF-12 act: -1; hcDAF12 agonist: 4; hgDAF12 conf: 16*; LXRb DAF12 ctr: 1

What do the screens show for `COc1ccc(CNc2nc3ccccc3n2C)c(O)c1`?
DAX1 inh-1: 4.5*; hgDAF12 agonist: 17*; DAX1 inh-2: 4; ssDAF-12 act: 0; hcDAF12 agonist: 4; hgDAF12 conf: 21*; LXRb DAF12 ctr: 1

How did CCCOc1ccccc1OCC(=O)N1CCN(S(=O)(=O)c2ccc(Cl)cc2)CC1 do in these assays?
DAX1 inh-1: 0; hgDAF12 agonist: -2; DAX1 inh-2: -1; ssDAF-12 act: -1; hcDAF12 agonist: -1

What do the screens show for `O=C(N/N=C/c1c[nH]c2ccccc12)C1CC1(c1ccccc1)c1ccccc1` (configuration not stated)?
DAX1 inh-1: 0; hgDAF12 agonist: 3; DAX1 inh-2: 0; ssDAF-12 act: -1; hcDAF12 agonist: 2

What do the screens show for `C/C(=C\c1ccccc1)C(=O)NCCc1ccccc1`?
DAX1 inh-1: 3; hgDAF12 agonist: 19*; DAX1 inh-2: 1; ssDAF-12 act: 0; hcDAF12 agonist: 4; hgDAF12 conf: 16*; LXRb DAF12 ctr: 0

Results for O=C(Nc1cccnc1)c1cc2cc(Br)ccc2o1 ?
DAX1 inh-1: 2; hgDAF12 agonist: 14*; DAX1 inh-2: 6.6*; ssDAF-12 act: 0; hcDAF12 agonist: 5; hgDAF12 conf: 14*; LXRb DAF12 ctr: 1

How did O=C(CCCc1ccncc1)c1ccccc1 do in these assays?
DAX1 inh-1: 1; hgDAF12 agonist: 13*; DAX1 inh-2: 3; ssDAF-12 act: 0; hcDAF12 agonist: 1; hgDAF12 conf: 9; LXRb DAF12 ctr: 0

What do the screens show for `C=CCSc1nnc(-c2ccc(Cl)cc2Cl)o1`?
DAX1 inh-1: 3; hgDAF12 agonist: 14*; DAX1 inh-2: 2; ssDAF-12 act: 0; hcDAF12 agonist: 4; hgDAF12 conf: 14*; LXRb DAF12 ctr: 1

Results for COc1ccc(NC(=O)CN(C)C(=O)c2cccc(NS(=O)(=O)c3ccc(Br)cc3)c2)cc1 ?
DAX1 inh-1: 2; hgDAF12 agonist: 0; DAX1 inh-2: 2; ssDAF-12 act: -1; hcDAF12 agonist: -2

How did O=C1NC2=C(C(=O)CCC2)C(c2ccc([N+](=O)[O-])cc2)N1 (configuration not stated) do in these assays?
DAX1 inh-1: 0; hgDAF12 agonist: 2; DAX1 inh-2: 0; ssDAF-12 act: -1; hcDAF12 agonist: -1

Results for c1ccc(CCSc2nccn2-c2ccccc2)cc1 ?
DAX1 inh-1: 2; hgDAF12 agonist: 14*; DAX1 inh-2: 2; ssDAF-12 act: 0; hcDAF12 agonist: 5.8*; hgDAF12 conf: 14*; LXRb DAF12 ctr: 1

Results for CN(C)c1cccc(/C=C2\CC3(OC(=O)c4ccc(F)cc4)CCCN2C3)c1 (configuration not stated) ?
DAX1 inh-1: 1; hgDAF12 agonist: 0; ssDAF-12 act: 0; hcDAF12 agonist: -1

What do the screens show for `CCOC(=O)C1(Cc2ccccc2Cl)CCN(C(=O)CN2CCOC2=O)CC1`?
DAX1 inh-1: 2; hgDAF12 agonist: 17*; DAX1 inh-2: 2; ssDAF-12 act: 0; hcDAF12 agonist: 2; hgDAF12 conf: 10; LXRb DAF12 ctr: 0

Results for O=C(OCc1cn(Cc2cccc(F)c2F)nn1)N1CCOCC1 ?
DAX1 inh-1: -1; hgDAF12 agonist: -3; ssDAF-12 act: 0; hcDAF12 agonist: 2

How did Cc1c(C(=O)N2CCN(C)CC2)oc2c1C(=O)CC(C)(C)C2 do in these assays?
DAX1 inh-1: 1; hgDAF12 agonist: -2; DAX1 inh-2: -1; ssDAF-12 act: -2; hcDAF12 agonist: -1

How did O=C(Cn1cnc2sc3c(c2c1=O)CCCC3)NCC(=O)Nc1c(F)cccc1F do in these assays?
DAX1 inh-1: 0; hgDAF12 agonist: 0; DAX1 inh-2: 0; ssDAF-12 act: -1; hcDAF12 agonist: -2

Results for COc1ccc(Nc2c3ccccc3nc3ccccc23)cc1 ?
DAX1 inh-1: -2; hgDAF12 agonist: -6; DAX1 inh-2: -4; ssDAF-12 act: -2; hcDAF12 agonist: -4

Results for CC(C)c1[nH]nc2c1C(c1ccc(F)cc1)NC2=O (configuration not stated) ?
DAX1 inh-1: 1; hgDAF12 agonist: -2; ssDAF-12 act: -1; hcDAF12 agonist: -1

How did CCOc1ccc(C(C)NC(=O)Cc2ccccc2F)cc1OCC (configuration not stated) do in these assays?
DAX1 inh-1: 1; hgDAF12 agonist: 0; DAX1 inh-2: 0; ssDAF-12 act: -1; hcDAF12 agonist: 0

How did Clc1ccc(CN2C3=NCCCN3c3ccccc32)c(Cl)c1 do in these assays?
DAX1 inh-1: 0; hgDAF12 agonist: -6; DAX1 inh-2: -1; ssDAF-12 act: -1; hcDAF12 agonist: -1

What do the screens show for `COCC(=O)N(C)[C@H]1C[C@H]2c3[nH]c4c(-c5ccc6c(c5)OCO6)cccc4c3CCN2C(=O)[C@H]1[C@H](C)O`?
DAX1 inh-1: -2; hgDAF12 agonist: 0; ssDAF-12 act: -2; hcDAF12 agonist: -3

Results for C/C(CC(=O)Nc1cccc(Cl)c1Cl)=N\NC(=O)c1ccccc1N ?
DAX1 inh-1: 2; hgDAF12 agonist: 14*; DAX1 inh-2: 4.2*; ssDAF-12 act: 0; hcDAF12 agonist: 5; hgDAF12 conf: 3; LXRb DAF12 ctr: 0

Results for CC1CCc2c(C(=O)NCc3ccccn3)csc2C1 (configuration not stated) ?
DAX1 inh-1: 2; hgDAF12 agonist: 17*; DAX1 inh-2: 1; ssDAF-12 act: -1; hcDAF12 agonist: 4; hgDAF12 conf: 7; LXRb DAF12 ctr: 0

How did O=c1c(O)c(-c2ccc(O)cc2)oc2cc(O)cc(O)c12 do in these assays?
DAX1 inh-1: 2; hgDAF12 agonist: 15*; DAX1 inh-2: 3; ssDAF-12 act: -1; hcDAF12 agonist: 2; hgDAF12 conf: 5; LXRb DAF12 ctr: 0

How did CC(=O)Oc1cc2c(s1)CCN(C(C(=O)C1CC1)c1ccccc1F)C2 (configuration not stated) do in these assays?
DAX1 inh-1: 0; hgDAF12 agonist: -1; ssDAF-12 act: -1; hcDAF12 agonist: -1

What do the screens show for `O=c1cc(-c2ccccc2)oc2cc(O)ccc12`?
DAX1 inh-1: 4.5*; hgDAF12 agonist: 15*; DAX1 inh-2: 2; ssDAF-12 act: -1; hcDAF12 agonist: 2; hgDAF12 conf: 12*; LXRb DAF12 ctr: 1

Results for C/C(CC(=O)NC1CCCC1)=N\NC(=O)Cc1csc(N)n1 ?
DAX1 inh-1: 0; hgDAF12 agonist: 1; DAX1 inh-2: -1; ssDAF-12 act: -1; hcDAF12 agonist: -2
